Laboratory results: PubChem BioAssay (EPA / NIEHS)
Records with an inconclusive call do not appear. The source made the active and inactive calls. The calls were made as follows, unless noted: active = hit-call score of the fitted dose curve at least 0.9, where 1 is the maximum; inactive = score below 0.9.

Columns and labels:
[1] = CCTE_Harrill_HTTr_CellCount_MCF7: CCTE's Cell Proliferation Assessment for the High-Throughput Transcriptomics (HTTr) Platform, Harrill Lab (AID 2284012; active = hit-call score of the fitted dose curve at least 0.9, where 1 is the maximum;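 also: count of Hoechst-stained nuclei per well by high-content imaging in MCF-7 cells; cells exposed to compound for six hours; intended direction is loss of nuclei count meaning fewer cells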)
Method in brief: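 Chemicals in eight-point dilution series are added to MCF-7 cells for six hours, nuclei are stained with Hoechst and imaged, and per-well nuclei counts are fitted in both directions relative to DMSO controls.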

[2] = CCTE_Shafer_MEA_acute_burst_number: CCTE's Neural Acute Assay for Single-Electrode Bursts, Shafer Lab (AID 2284013)
Method in brief: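 Primary rat cortical neurons on 16-electrode MEA wells, treated on DIV 13 or 15 with compound at 0.03-40 uM. Single-electrode burst count from 40-min recordings at 37 C before and after exposure; percent change from baseline per well, DMSO negative control.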

[3] = CCTE_Shafer_MEA_acute_burst_duration_mean: CCTE's Neural Acute Assay for Mean Burst Duration, Shafer Lab (AID 2284014);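 also: hits are decreases in mean burst duration relative to DMSO controls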
Method in brief: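 Rat primary cortical neurons on 48-well MEA, treated at DIV 13 or 15 with 0.03-40 uM in at least 3 wells. Value is percent change in mean burst duration, comparing 40 min recordings at 37 C before and during exposure.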

[4] = CCTE_Shafer_MEA_acute_per_burst_spike_number_mean: CCTE's Neural Acute Assay for Average Number of Spikes Per Burst, Shafer Lab (AID 2284015);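 also: hits are decreases in mean spikes per burst versus baseline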
Method in brief: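 We recorded spontaneous network firing of rat cortical neurons for 40 min before and 40 min during exposure to compound at 0.03-40 uM, at 37 C. Spikes were detected adaptively at 8x rms noise, and the change in average spikes per burst was fitted against DMSO.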

[5] = CCTE_Shafer_MEA_acute_interburst_interval_mean: CCTE's Neural Acute Assay for Mean Interburst Interval, Shafer Lab (AID 2284016);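 also: percent change of mean interburst interval versus each well's own pre-dose baseline; curves fitted for decrease in interburst interval relative to DMSO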
Method in brief: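 MEA recording of spontaneous network bursting in primary rat cortical cultures; mean interburst interval was compared before and after a 40-min compound exposure (0.03-40 uM) and expressed as percent change, relative to DMSO.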

[6] = CCTE_Shafer_MEA_acute_burst_percentage_mean: CCTE's Neural Acute Assay for Percentage of Spikes in a Burst, Shafer Lab (AID 2284017);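 as to AC50: curve fitted for loss of signal so potency reflects decreased burst percentage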
Method in brief: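 Compounds were tested at 0.03-40 uM on primary rat cortical neuron networks grown over microelectrodes, with at least three wells per compound. Spontaneous firing was recorded for 40 min before and 40 min after dosing, and the change in burst percentage was computed per well.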

[7] = CCTE_Shafer_MEA_acute_burst_percentage_std: CCTE's Neural Acute Assay for Standard Deviation of Burst Percentage, Shafer Lab (AID 2284018);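 also: fitted in the negative direction so actives lower burst percentage SD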
Method in brief: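 Rat primary cortical neurons on 48-well MEAs, DIV 13 or 15, 37 C. 40-min baseline then 40-min recording with compound (0.03-40 uM); well-level SD of per-electrode burst spike percentage, expressed as percent change from baseline.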

[8] = CCTE_Shafer_MEA_acute_per_network_burst_spike_number_mean: CCTE's Neural Acute Assay for Average Number of Spikes in a Network Burst, Shafer Lab (AID 2284019);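 as to AC50: curve fitted for loss of signal so actives reduce spikes per network burst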
Method in brief: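 Rat primary cortical neurons on 48-well MEA at DIV 13 or 15, 37 C; compounds 0.03-40 uM, at least three wells each. 40-min baseline then 40-min exposure recording; percent change in mean spikes per network burst.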

[9] = CCTE_Shafer_MEA_acute_per_network_burst_spike_number_std: CCTE's Neural Acute Assay for Standard Deviation of Number of Spikes in a Network Burst, Shafer Lab (AID 2284020);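 also: fitted for decrease in spike-number SD versus DMSO so actives lower it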
Method in brief: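 Rat primary cortical neurons on 48-well MEA (16 electrodes/well), treated DIV 13 or 15 at 0.03-40 uM, ≥3 wells per compound. 40 min recordings at 37 C before and after dosing; value is percent change in network-burst spike-number SD, negative direction vs DMSO.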

[10] = CCTE_Shafer_MEA_acute_network_burst_percentage: CCTE's Neural Acute Assay for Percentage of Network Bursts, Shafer Lab (AID 2284022);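 also: curves fitted for loss so actives lower network burst percentage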
Method in brief: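 On DIV 13 or 15, at least three wells of rat cortical neurons per compound are dosed at 0.03-40 uM. Spontaneous firing is detected at 8x rms noise for 40 min before and after dosing at 37 C. The percent change in network-burst spike share is reported.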

[11] = CCTE_Shafer_MEA_acute_cross_correlation_area: CCTE's Neural Acute Assay for Area of Cross Correlation, Shafer Lab (AID 2284024);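 also: area under pooled inter-electrode spike cross-correlation near zero lag as percent change from own baseline; curves fitted for loss of cross-correlation area so actives lower synchrony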
Method in brief: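 Extracellular recordings from cultured rat cortical neurons measure network synchrony as cross-correlation area; each well's post-compound value (0.03-40 uM, 40 min) is compared with its own 40 min baseline to give percent change.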

[12] = CCTE_Shafer_MEA_acute_cross_correlation_HWHM: CCTE's Neural Acute Assay for Cross Correlation at Half Width at Half Maximum, Shafer Lab (AID 2284026);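 also: percent change per well from pre-dose baseline in spike cross-correlogram half width; hits are a decrease in cross-correlogram half width relative to DMSO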
Method in brief: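 Percent change in cross-correlogram half width at half maximum, narrower meaning more synchrony, was derived per well from paired 40-min recordings before and during exposure to 0.03-40 uM compound in rat cortical cultures at 37 C.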

[13] = CCTE_Shafer_MEA_acute_synchrony_index: CCTE's Neural Acute Assay for Synchrony, Shafer Lab (AID 2284027);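 also: fitted for loss of signal so actives lower synchrony relative to DMSO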
Method in brief: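 Readout is percent change in the unitless network synchrony index (0 low, 1 high) between a 40-min baseline and a 40-min recording in compound. Cultures were primary rat cortical neurons on MEAs, treated at 0.03-40 uM on DIV 13 or 15.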

[14] = molecular target: Estrogen receptor (Homo sapiens) (UniProt P03372); experiment: CCTE_Deisenroth_AIME_384WELL_LUC_Active: CCTE's 384-well Estrogen Receptor Transactivation Assay with AIME metabolic competence (ERTA luciferase; metabolism positive), Deisenroth Lab (AID 2284030; active = hit-call score of the fitted dose curve at least 0.9, where 1 is the maximum)
Method in brief: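 Estrogenic luciferase signal in VM7Luc4E2 cells is measured at 24 hour, after chemicals have been preconditioned 2 hours with PB/BNF-induced rat hepatic S9 in alginate. Gain of signal is fitted relative to 17beta-estradiol, across 0.002 - 200 uM.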

[15] = CCTE_Deisenroth_AIME_384WELL_CTox_Active: Cytotoxicity Assessment (CTOX) in CCTE's 384-well Estrogen Receptor Transactivation Assay with AIME metabolic competence (metabolism positive), Deisenroth Lab (AID 2284037; active = hit-call score of the fitted dose curve at least 0.9, where 1 is the maximum;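 also: chemicals first conditioned 2 h by alginate-bound induced rat liver S9 before cells; activity means signal loss indicating cell death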)
Method in brief: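 Chemicals pre-incubated 2 hours with alginate-immobilised phenobarbital/beta-naphthoflavone-induced male Sprague Dawley rat liver S9, then conditioned medium applied 24 hour to VM7Luc4E2 cells. Viability by fluorogenic protease substrate; 10-point series 0.002 - 200 uM.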

[16] = molecular target: Estrogen receptor (Homo sapiens) (UniProt P03372); experiment: CCTE_Deisenroth_AIME_96WELL_LUC_Active: CCTE's 96-well Estrogen Receptor Transactivation Assay with AIME metabolic competence (ERTA luciferase; metabolism positive), Deisenroth Lab (AID 2284023; active = hit-call score of the fitted dose curve at least 0.9, where 1 is the maximum)
Method in brief: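 Chemicals pre-incubated 2 h with alginate-immobilized phenobarbital/beta-naphthoflavone-induced male Sprague Dawley rat liver S9, then medium transferred to VM7Luc4E2 cells for 24 h luciferase read-out. 10-point series 0.002 - 200 uM; fitted relative to 17beta-estradiol.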

[17] = molecular target: Estrogen receptor (Homo sapiens) (UniProt P03372); experiment: CCTE_Deisenroth_AIME_96WELL_LUC_Inactive: CCTE's 96-well Estrogen Receptor Transactivation Assay without AIME metabolic competence (ERTA luciferase; metabolism negative), Deisenroth Lab (AID 2284025; active = hit-call score of the fitted dose curve at least 0.9, where 1 is the maximum)
Method in brief: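 VM7Luc4E2 breast cells, luciferase read 24 h after dosing with medium pre-incubated 2 h on alginate-water lids (metabolism negative). 10-point series 0.002–200 uM, single technical replicate, n≥4; fit relative to 17beta-estradiol.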

[18] = CCTE_Shafer_MEA_dev_firing_rate_mean: CCTE's Neural Network Formation Assay for Mean Firing Rate, Shafer Lab (AID 2284031);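 also: AUC of well mean spike rate recorded on DIV 5 7 9 and 12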
Method in brief: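 Rat primary cortical neurons were seeded on multielectrode arrays and treated from plating through day 12, with redosing at each feed. Spontaneous spiking was recorded four times; mean firing rate AUC was fitted downward against DMSO.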

[19] = CCTE_Shafer_MEA_dev_per_burst_spike_percent: CCTE's Neural Network Formation Assay for Percent of Spikes in a Burst, Shafer Lab (AID 2284032)
Method in brief: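 Rat primary cortical neurons on 16-electrode MEA wells, dosed from plating day 0 for 12 days with renewal on DIV 5 and 9; spikes-in-bursts percentage averaged over bursting electrodes, collapsed as AUC across days 5, 7, 9, 12; loss direction versus DMSO.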

Measured: AC50

Sequence of Estrogen receptor (Homo sapiens) (P03372 whole entry, looked up): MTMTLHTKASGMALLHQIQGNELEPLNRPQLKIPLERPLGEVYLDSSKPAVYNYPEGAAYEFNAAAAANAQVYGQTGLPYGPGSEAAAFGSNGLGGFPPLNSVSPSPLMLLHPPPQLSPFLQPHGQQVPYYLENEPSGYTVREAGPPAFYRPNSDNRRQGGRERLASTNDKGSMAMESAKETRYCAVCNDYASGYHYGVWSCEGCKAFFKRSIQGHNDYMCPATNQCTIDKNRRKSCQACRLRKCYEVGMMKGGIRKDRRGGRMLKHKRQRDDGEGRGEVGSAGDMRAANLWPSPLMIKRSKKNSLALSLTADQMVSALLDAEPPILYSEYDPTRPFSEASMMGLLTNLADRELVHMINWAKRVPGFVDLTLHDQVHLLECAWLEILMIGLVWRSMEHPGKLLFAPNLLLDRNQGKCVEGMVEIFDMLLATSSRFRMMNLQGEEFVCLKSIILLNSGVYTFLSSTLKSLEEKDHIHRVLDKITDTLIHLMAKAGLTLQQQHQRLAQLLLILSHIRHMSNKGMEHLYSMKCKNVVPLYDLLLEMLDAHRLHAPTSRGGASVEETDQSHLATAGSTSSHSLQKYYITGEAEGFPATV

NCc1cccc(C2CCN(C(=O)c3ccc(C#Cc4ccccc4F)o3)CC2)c1
active: [2] 8.95 µM | [4] 35.3 µM | [5] 4.14 µM | [6] 30.8 µM | [9] 20 µM | [10] 31.4 µM | [12] 34.9 µM | [13] 28.6 µM
inactive: [1] | [3] | [7] | [8] | [11]

O=C(O)Cc1cc(I)c(Oc2ccc(O)c(I)c2)c(I)c1
inactive: [1]

CCN(CC)C(=O)c1cc(S(=O)(=O)Cc2ccccc2)c(N2CCC(c3ccccc3)CC2)cc1N(CC)CCN(C)C
active: [3] 0.553 µM | [4] 1.54 µM | [6] 13 µM | [8] 1.57 µM | [10] 13.3 µM | [12] 11 µM | [13] 11.8 µM
not listed: [16] | [17] | [18] | [19]
inactive: all other assays above

CCCCCCCC[Si](OCC)(OCC)OCC
inactive: [1]

Cc1cccc2ccccc12
inactive: [1]

Cc1occc1C(=O)Nc1ccc(C(=O)N2CCC(F)(F)/C(=C\C(=O)N3CCC(N4CCCCC4)CC3)c3ccccc32)cc1
inactive: [1]

C[C@]12CC[C@@H]3c4ccc(O)cc4CC[C@H]3[C@@H]1CC[C@H]2O
not listed: [14] | [15] | [16] | [17] | [18] | [19]
inactive: all other assays above

Cc1c2ccccc2c(C)c2c1ccc1ccccc12
active: [5] 7.49 µM | [6] 29.7 µM | [7] 35.2 µM | [12] 26.3 µM | [13] 36.9 µM | [14] 13.9 µM
not listed: [16] | [17] | [18] | [19]
inactive: all other assays above

COc1ccc2cc(S(=O)(=O)N[C@H](CC(=O)N[C@H](Cc3ccc(CN4[C@H](C)CCC[C@@H]4C)cc3)C(=O)N(C)C(C)C)c3ccc4c(c3)OCO4)ccc2c1
inactive: [1]

CCCCCCCCCCCC[N+](C)(C)C
inactive: [1]

CCCCCc1ccc(N)cc1
inactive: [1]

Cc1cn([C@H]2C[C@H](N=[N+]=[N-])[C@@H](CO)O2)c(=O)[nH]c1=O
not listed: [15] | [16] | [17] | [18] | [19]
inactive: all other assays above

Clc1cc(Cl)c2c(c1)N=C1CCCCCN1C2
inactive: [1]

Cc1ccc2oc(CN(Cc3ccccc3)C(=O)Nc3c(F)cc(F)cc3F)c(-c3ccc(Cl)cc3)c2c1
inactive: [1]

COc1cc(C(=O)NC2CCN(C)CC2)ccc1Nc1ncc2c(n1)N(C1CCCC1)CC(F)(F)C(=O)N2C
active: [3] 1.85 µM | [4] 29.9 µM | [5] 3.83 µM | [6] 15 µM | [8] 3.69 µM | [9] 15.2 µM | [10] 10.5 µM | [12] 30.1 µM | [13] 18.6 µM
inactive: [1] | [2] | [7] | [11]

CCN(Cc1cccc(S(=O)(=O)O)c1)c1ccc(C(=C2C=CC(=[N+](CC)Cc3cccc(S(=O)(=O)O)c3)C=C2)c2ccccc2S(=O)(=O)[O-])cc1
active: [13] 12.9 µM
not listed: [14] | [15] | [16] | [17] | [18] | [19]
inactive: all other assays above

O=C(Nc1ccc(Cl)cc1)Nc1ccc(Cl)c(Cl)c1
active: [15] 19.8 µM
inactive: [14]

O=c1ccc2ccccc2o1
inactive: [1] | [16] | [17]

COCC(C)OCC(C)OCC(C)O (stereo not given)
inactive: [14]

CC(C)(c1cc(Br)c(O)c(Br)c1)c1cc(Br)c(O)c(Br)c1
active: [6] 19.1 µM
not listed: [1] | [14] | [15] | [16] | [17]
inactive: all other assays above
